Reference: PubChem BioAssay (Tox21)
Inconclusive results are not listed. A call without a number means that no potency is given here. Activity calls are given as the source filed them. Calls come from the whole dose curve; as a rule, active = well fitted inhibition curve with a large enough effect in the repeat runs; inconclusive = weak or mixed curves; inactive = no such curve, though single readings can be large or run the other way.

Molecular target: Cytochrome P450 2C9 (Homo sapiens) (UniProt P11712)
Sequence (P11712 whole entry, looked up): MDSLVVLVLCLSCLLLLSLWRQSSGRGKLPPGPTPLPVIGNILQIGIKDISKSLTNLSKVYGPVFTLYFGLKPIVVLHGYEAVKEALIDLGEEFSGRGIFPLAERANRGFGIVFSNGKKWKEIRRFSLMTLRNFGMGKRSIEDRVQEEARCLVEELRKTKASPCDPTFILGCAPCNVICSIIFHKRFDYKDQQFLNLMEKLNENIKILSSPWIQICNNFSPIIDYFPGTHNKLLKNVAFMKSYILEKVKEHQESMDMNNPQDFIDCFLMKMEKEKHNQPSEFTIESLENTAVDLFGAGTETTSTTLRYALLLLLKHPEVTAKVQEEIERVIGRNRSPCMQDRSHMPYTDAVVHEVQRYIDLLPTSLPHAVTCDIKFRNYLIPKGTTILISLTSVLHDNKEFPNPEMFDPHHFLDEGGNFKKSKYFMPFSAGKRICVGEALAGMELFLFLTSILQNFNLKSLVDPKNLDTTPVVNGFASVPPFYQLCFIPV
Assay: Cytochrome P450 Family 2 Subfamily C Member 9 (CYP2C9) small molecule antagonists: luciferase reporter qHTS assay (AID 1671198); note: nearly all actives have a fitted effect of over 50% in size
Details: P450-Glo CYP2C9 enzyme assay, luciferin luminescence; series mostly up to 115 µM
Text: U.S. Tox21 Program National Center for Advancing Translational Sciences [NCATS] U.S. Environmental Protection Agency [EPA] National Institutes of Environmental Health Sciences [NIEHS] National Toxicology Program [NTP] U.S. Food and Drug Administration [FDA] Tox21 Assay Overview: Cytochrome P450 (CYP) enzymes are membrane-bound hemeproteins that play a key role in metabolism of drugs and xenobiotics. Evaluation of the effect of chemicals on CYP isozymes is useful to minimize the adverse drug reactions and toxicities in drug development process. Tox21 chemicals were tested for their effect on CYP enzyme activities by using P450-Glo (TM) screening systems (Promega Corporation, Madison, WI). These systems provide a luminescent method containing proluciferin substrates and are converted to luciferin products by CYP isozymes. The luciferin products formed are detected with a luciferin detection reagent, and the amount of light produced is proportional to CYP activity. P450-Glo (TM) CYP2C9 screening system (Catalog. No. V9790) was used to detect the compounds that interfere in CYP2C9 activity.
Tox21 Assay Protocol Summary: Two ul of enzyme-substrate mix was dispensed into medium binding white/solid 1536-well plates (Greiner Bio-One North America Inc., Monroe, NC) using a BioRaptr Flying Reagent Dispenser (FRD, Beckman Coulter, Brea, CA). […] The assay plates were incubated at room temperature for 10 min. Then 2 ul of NADPH regeneration solution was added to each well of the assay plates using an FRD and incubated at 37C for 1 h. The reaction was stopped by adding 4 ul of detection reagent using an FRD and after 20 min incubation at room temperature the luminescence signal was measured using a ViewLux plate reader (Perkin Elmer, Shelton, CT). Data were expressed as relative luminescence units.
Potency is the fitted concentration of half-maximal effect.

SMILES | Potency
CC(C)CCCCOC(=O)c1ccccc1C(=O)OCCCCC(C)C | 17.9 µM (active)
O=C(O)c1cc(Cl)cc([N+](=O)[O-])c1Cl | 71 µM (active)
O=C(/N=N/C(=O)OCc1ccccc1)OCc1ccccc1 | 14.2 µM (active)
O=S(=O)(O)c1cc(O)c2ccc(Nc3ccccc3)cc2c1 | 39.9 µM (active)
COCCOCCOCCOCCO | inactive
CNC(=O)[C@H]1O[C@@H](n2cnc3c(NCc4cc(Cl)ccc4OCc4cc(C)no4)ncnc32)[C@H](O)[C@@H]1N | inactive
Nc1nnc(-c2cccc(Cl)c2Cl)c(N)n1 | inactive
CC(=O)c1sc(C)nc1C | inactive
CC1=CCC(C(C)C)=CC1 | inactive
COC(=O)c1ccccc1C(=O)c1ccc(OCCN2CCCCC2)cc1 | inactive
O=C1c2ccccc2C(=O)N1CCl | inactive
CC(C)(C)NC(N)=O | inactive
CC(C)OC(=O)CCCCC(=O)OC(C)C | inactive
O=C(CCNNC(=O)c1ccncc1)NCc1ccccc1 | 4.9 µM (active)
CCCCCCCCCC(C)=O | inactive
O=C(O)Cc1cn(-c2ccccc2)nc1-c1ccc(Cl)cc1 | 5.49 µM (active)
CC(=O)Nc1cccc(C)c1 | inactive
Cc1ccc(S(=O)(=O)O)c(C)c1 | inactive
CCOc1cc(NC(C)=O)ccc1C(=O)OC | inactive
O=C(O)Cc1ccc(Cl)cc1Cl | inactive

SMILES | Potency
CC(C)CCCC(C)(C)O | inactive
CNS(=O)(=O)CCc1ccc2[nH]cc(C3CCN(C)CC3)c2c1 | inactive
Nc1ccc2cc(S(=O)(=O)O)cc(O)c2c1 | 35.4 µM (active)
O=C(OCc1ccccc1)C(=O)OCc1ccccc1 | inactive
c1ccc2c(c1)ccc1c3ccccc3ccc21 | inactive
CC(=O)OC(C)OC(=O)C(C)c1ccc(-c2ccccc2)c(F)c1 (stereo not given) | 3.47 µM (active)
CCCC/C=C\CCCCCCCCCC=O | inactive
CCn1ccc(NS(=O)(=O)c2ccc(N)cc2)nc1=O | inactive
Cc1cccc(C)c1NC(=O)c1ccccc1C(=O)O | inactive
O=C(O)c1cc(Br)c(O)c(Br)c1 | 71 µM (active)
CCCCC(CC)COCCO (stereo not given) | inactive
CCCCCOC(=O)CCC | inactive
CC(=O)NCc1c(I)c(NC(C)=O)c(I)c(C(=O)O)c1I | inactive
N[C@@H](CCC(=O)Nc1ccc([N+](=O)[O-])cc1)C(=O)O | inactive
NNc1nnc(NN)c2ccccc12 | 34.7 µM (active)
CCCOC(=O)C(C)O (stereo not given) | inactive
C=CC(OCC)OCC | inactive
COc1cc2c(cc1OC)C(=O)CC2 | inactive
BrCCCCCBr | inactive
CCCCCCCCC1CCC(=O)O1 (stereo not given) | 71 µM (active)
